Common to all, as to assay: NCI-60 one-dose screen, 48 h (100 = growth as untreated, 0 = no growth, -100 = all killed)
One assay relates to HCT-15 colon. To be noted: 10 µM unless noted.
The subject of the next assay is HT29 colon. As to conditions: 10 µM unless noted.
A further assay relates to SNB-75 CNS. As to conditions: 10 µM unless noted.
Another assay relates to SNB-19 CNS. To be noted: 10 µM unless noted.
The test system of a further assay is U251 CNS. As to conditions: 10 µM unless noted.
The next assay deals with PC-3 prostate. To be noted: 10 µM unless noted.
The next assay concerns SK-MEL-5 melanoma. As to conditions: 10 µM unless noted.
The test system of a further assay is UACC-62 melanoma. To be noted: 10 µM unless noted.
The subject of another assay is LOX IMVI melanoma. As to conditions: 10 µM unless noted.
A further assay deals with SK-MEL-28 melanoma. To be noted: 10 µM unless noted.
Another assay deals with SK-MEL-2 melanoma. To be noted: 10 µM unless noted.
The test system of a further assay is EKVX NSCLC. To be noted: 10 µM unless noted.
Another assay concerns SN12C renal. To be noted: 10 µM unless noted.
A further assay deals with UO-31 renal. As to conditions: 10 µM unless noted.
Another assay relates to TK-10 renal. To be noted: 10 µM unless noted.
In the next assay the test system is ACHN renal. As to conditions: 10 µM unless noted.
A further assay relates to CAKI-1 renal. As to conditions: 10 µM.
Another assay has as its system A498 renal. To be noted: 10 µM unless noted.
The test system of the next assay is CCRF-CEM leukemia. As to conditions: 10 µM unless noted.
The subject of a further assay is MOLT-4 leukemia. As to conditions: 10 µM unless noted.

8 compounds from PubChem BioAssay (NCI) can be followed below.

About 83,000 compounds went through this panel and 20% of them were active in at least one assay; those are over-represented in the sample as a whole.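 Cells were grown in 96-well plates and exposed to the test compound at a single concentration for 48 hours; results are reported as percent growth, with values below 10 considered active.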 A number with no mark means an inactive call. Activity calls are given as the source filed them.

Turning to `CCOC(=O)Nc1ccc(-c2nc(-c3cccc(O)c3)c(-c3ccnc(Br)c3)[nH]2)cc1`, the growth in the assay on HCT-15 colon was 30.7%; in the assay on HT29 colon, 34.3%; in the assay with SNB-75 CNS, 14.7%; with SNB-19 CNS, 44.7%; in the assay with U251 CNS, 29.6%; in the assay on PC-3 prostate, 4.92% (active). Besides, the growth in the assay on SK-MEL-5 melanoma is 23.6%; in the assay on UACC-62 melanoma, 24.3%; in the assay on LOX IMVI melanoma, 14.5%; in the assay with SK-MEL-28 melanoma it was 46.9%; in the assay on SK-MEL-2 melanoma, 34.4%; in the assay on EKVX NSCLC, 44.2%. Also, the growth with SN12C renal is 44.7%; in the assay on UO-31 renal it was 31.3%; in the assay on TK-10 renal, 41.9%; with ACHN renal, 36.5%; with CAKI-1 renal, 27.3%; with A498 renal, 49.4%. The growth was 22.9% in the assay on CCRF-CEM leukemia and 2.17% (active) in the assay on MOLT-4 leukemia.

`COc1cc(CNC(=O)/C=C/c2ccccc2)ccc1OCC(=O)NO`: the growth was 101% in the assay with HCT-15 colon; 104% in the assay with HT29 colon; 85.3% in the assay on SNB-75 CNS; 98.9% in the assay with SNB-19 CNS; 101% with U251 CNS; 91% in the assay with PC-3 prostate. The growth in the assay on SK-MEL-5 melanoma is 100%; in the assay on UACC-62 melanoma it was 92.3%; in the assay on LOX IMVI melanoma, 91.9%; in the assay with SK-MEL-28 melanoma it was 107%; with SK-MEL-2 melanoma, 99.6%; in the assay on EKVX NSCLC, 95.2%. For the same compound, the growth with SN12C renal is 95.8%; in the assay on UO-31 renal it was 81.8%; with TK-10 renal, 102%; with ACHN renal, 93.3%; with CAKI-1 renal, 91.4%; with CCRF-CEM leukemia it was 105%. The growth in the assay on MOLT-4 leukemia was 95.7%.

As to `Cc1nn(-c2ccccc2)cc1/C=N/Nc1nc(Nc2ccccc2)nc(Nc2ccc(S(N)(=O)=O)cc2)n1`, the growth with HCT-15 colon is 7.54% (active); in the assay with HT29 colon, 5.91% (active); in the assay with SNB-75 CNS it was 44.8%; with SNB-19 CNS it was 7.01% (active); with U251 CNS it was -22.3% (active); in the assay on PC-3 prostate it was 1.45% (active). In addition, the growth in the assay on SK-MEL-5 melanoma is -44.3% (active); with UACC-62 melanoma it was -27.8% (active); in the assay with LOX IMVI melanoma it was -25.7% (active); in the assay with SK-MEL-28 melanoma it was -13.9% (active); in the assay on SK-MEL-2 melanoma it was 54.8%; in the assay on EKVX NSCLC, 18.8%. Also, the growth in the assay on SN12C renal was 0.245% (active); in the assay on UO-31 renal, -4.7% (active); in the assay with TK-10 renal, 44.5%; in the assay on ACHN renal it was 0.841% (active); in the assay on CAKI-1 renal, -27.8% (active); with A498 renal, -30.3% (active). Besides, the growth is 8.85% (active) with CCRF-CEM leukemia and 6.35% (active) in the assay on MOLT-4 leukemia.

In the case of `NS(=O)(=O)c1ccc(Nc2nc(N/N=C/c3ccc(F)cc3)nc(Nc3ccccc3)n2)cc1`, the growth in the assay on HCT-15 colon is 79.3%; in the assay on HT29 colon, 4.73% (active); in the assay with SNB-75 CNS it was 96.4%; with SNB-19 CNS it was 69.9%; in the assay with U251 CNS it was 11.9%; with PC-3 prostate, 39.9%. The growth with SK-MEL-5 melanoma is 38.1%; with UACC-62 melanoma, 60.5%; in the assay with LOX IMVI melanoma it was 60.6%; with SK-MEL-28 melanoma it was 63.3%; in the assay on SK-MEL-2 melanoma it was -9.45% (active); with EKVX NSCLC, 62.7%. Moreover, the growth with SN12C renal is 50.3%; in the assay with UO-31 renal it was 66.2%; in the assay on TK-10 renal, 1.71% (active); with ACHN renal, 80.8%; in the assay with CAKI-1 renal it was 56.8%; in the assay on CCRF-CEM leukemia, 20%. The growth with MOLT-4 leukemia was 21.8%.

Consider `CCOC(=O)C1=C(C)N=C2Sc3ccccc3N2C1c1ccccc1` (centres undefined), for which the growth in the assay on HCT-15 colon was 77.8%; in the assay with HT29 colon, -72.7% (active); with SNB-75 CNS, 87.1%; in the assay with SNB-19 CNS, 95.5%; in the assay on U251 CNS, 103%; with PC-3 prostate it was 78.2%. Also, the growth in the assay with SK-MEL-5 melanoma is 85.8%; with UACC-62 melanoma, 65.8%; in the assay with LOX IMVI melanoma, 84.3%; in the assay with SK-MEL-28 melanoma, 109%; in the assay on SK-MEL-2 melanoma, 89.7%; in the assay on EKVX NSCLC, 67.6%. In addition, the growth is 93.4% with SN12C renal; 64.7% in the assay with UO-31 renal; 110% in the assay on TK-10 renal; 88% in the assay with ACHN renal; 65.6% with CAKI-1 renal; 86.2% in the assay with CCRF-CEM leukemia. For the same compound, in the assay with MOLT-4 leukemia, the growth is 87.2%.

On to `C#CCOc1ccccc1C(Nc1ccccc1)c1nnnn1C1CCCCC1` (centres undefined), for which the growth in the assay with HCT-15 colon was 95.5%; in the assay on HT29 colon, 105%; in the assay with SNB-75 CNS it was 102%; with SNB-19 CNS, 94.7%; with U251 CNS, 99.9%; in the assay on PC-3 prostate, 92.6%. Besides, the growth with SK-MEL-5 melanoma is 99.6%; with UACC-62 melanoma, 63.3%; with LOX IMVI melanoma it was 95.4%; in the assay with SK-MEL-28 melanoma, 101%; with SK-MEL-2 melanoma, 110%; in the assay with EKVX NSCLC, 95.9%. The growth in the assay with SN12C renal is 104%; in the assay with UO-31 renal, 78.5%; with TK-10 renal it was 106%; with ACHN renal it was 93.9%; in the assay on CAKI-1 renal, 59.6%; in the assay on CCRF-CEM leukemia, 92.7%. Besides, the growth in the assay on MOLT-4 leukemia is 88.3%.

Take `CN(C)c1ccc(/C=N/Nc2nc(N/N=C/c3ccc(N(C)C)cc3)nc(N3CCOCC3)n2)cc1`: the growth was 22.4% in the assay on HCT-15 colon; 102% in the assay with HT29 colon; 87.4% with SNB-75 CNS; 91.3% in the assay on SNB-19 CNS; 44.3% with U251 CNS; 87.7% with PC-3 prostate. The growth is 100% with SK-MEL-5 melanoma; 97.8% with UACC-62 melanoma; 87.7% in the assay with LOX IMVI melanoma; 106% in the assay with SK-MEL-28 melanoma; 98.6% with SK-MEL-2 melanoma; 95.4% in the assay on EKVX NSCLC. Moreover, the growth in the assay with SN12C renal is 89.2%; in the assay on UO-31 renal it was 90.7%; in the assay on TK-10 renal, 110%; in the assay on ACHN renal it was 104%; in the assay on CAKI-1 renal, 96%; with CCRF-CEM leukemia, 13.3%. Moreover, in the assay with MOLT-4 leukemia, the growth was 96.7%.

Take `CCOc1c(C#N)c(Nc2ccc(S(N)(=O)=O)cc2)c(C#N)c2nnc(C)n12`: the growth was 105% in the assay on HCT-15 colon; 107% in the assay with HT29 colon; 91% with SNB-75 CNS; 101% in the assay with SNB-19 CNS; 108% with U251 CNS; 85.4% in the assay on PC-3 prostate. Further, the growth was 97.8% with SK-MEL-5 melanoma; 91.8% in the assay on UACC-62 melanoma; 95.6% with LOX IMVI melanoma; 110% in the assay on SK-MEL-28 melanoma; 101% in the assay with SK-MEL-2 melanoma; 90.5% in the assay on EKVX NSCLC. The growth with SN12C renal was 98.1%; in the assay with UO-31 renal, 78.4%; in the assay on TK-10 renal, 125%; in the assay on ACHN renal, 90.2%; in the assay on CAKI-1 renal it was 88.7%; with CCRF-CEM leukemia, 104%. Besides, in the assay with MOLT-4 leukemia, the growth was 104%.
